Laboratory results reported in PubChem BioAssay (NCATS).
Unmarked numbers belong to inactive results. Active and inactive are the calls of the source. Calls follow the shape of the dose curve; as a rule, active = well fitted curve in the direction sought with a large enough effect; inconclusive = small, poorly fitted or top-dose-only effect, or effect the other way, or another doubt; inactive = no such curve, though single readings can be large or run the other way.

Assay: qHTS for inhibitors of adenylyl cyclases using a fission yeast platform: a pilot screen against the NCATS LOPAC library (AID 1347410)
Details: S. pombe CHP2027, fbp1-GFP fluorescence, 18 h; series mostly up to 57.5 µM; activity, positive = inhibition (GFP gain): at the top concentration
Source text: PI: Charles S. Hoffman Ph.D
Boston College, 140 Commonwealth Ave., Chestnut Hill, MA
Assay Development and Screening Technology Laboratory (ADST)
National Center for Advancing Translational Sciences (NCATS), Rockville, MD
National Institute of Health (NIH), Bethesda, Maryland
The fission yeast Schizosaccharomyces pombe uses a cAMP signaling pathway to link glucose-sensing to Protein Kinase A activity in order to regulate cell growth, sexual development, gluconeogenesis, and exit from stationary phase. Here, we describe the successful functional expression of all ten mammalian adenylyl cyclase (AC) genes, along with the human GNAS G-alpha gene in this organism. By measuring expression of a PKA-repressed fbp1-GFP reporter together with direct measurements of intracellular cAMP levels, one can detect both basal AC activity from all ten AC genes as well as GNAS-stimulated activity from eight of the nine transmembrane ACs (tmACs; AC2-AC9).
Further confirmation and validation of active compounds lead to the identification of diphenyleneiodonium chloride (DPI) as an inhibitor of basal AC activity. This fluorescence based fbp1-GFP-GNAS screening technology could facilitate the development of therapeutic compounds that target GNAS or the ACs, an area in which there is significant unmet need.
The gain-of-signal output is not substantially affected by cytotoxic compounds within the library.
Getz RA, et al., A fission yeast platform for heterologous expression of mammalian adenylyl cyclases and high throughput screening, Cellular Signaling, 2019, 60: 114-121. doi.org/10.1016/j.cellsig.2019.04.010.
PROTOCOL TABLE (as described by Inglese J, Shamu CE and Guy RK. 2007)
SEQUENCE No. (e.g., 1, 2, 3, etc.); […] (e.g., Cells, Incubation, Reagent, etc.); VALUE; DESCRIPTION.
1; Dispense growth medium; 2 uL; black, clear bottom, low base, 1536-well Aurora assay plate.
2; Compounds and control; 23 nL; Kalypsis pin tool (Wako USA) equipped with a 1536-well pin head to transfer to the assay plates.
3; Dispense yeast cells; 2 uL; CHP2027 cells.
4; Incubation; 18 hours (dark at 30C); Non-humidified microbial incubator.
5; Detector; 425V; Fluorescence; laser scanning cytometry.
NOTES (numbers refer to Sequence numbers above)
1. S. pombe growth medium EMM containing histidine, lysine, and uracil was initially dispensed into the assay plate to avoid yeast contamination using a Multidrop Combi dispenser (Thermo Fisher Scientific).
2. 10 mM stock solution of DPI (Sigma-Aldrich D2926) dissolved in DMSO was used as a 16-point dose response positive control, while 1.11 mM DPI stock solution was used as a single point max response positive control. Solvent DMSO was used as the negative control. Control DPI was transferred as a single-dose (column 3; rows 1-32; 1.11 mM stock), and multi-dose (column 4; rows 1-32; 10mM stock; 1:1.5 dilution; 16pnt titration) positive controls. Vehicle control DMSO was pinned into column 1-2, rows 1-32. Lopac compounds were pinned into columns 5-48 resulting to a final concentration range 57 µM to 78.4 nMControl DPI stock (10 mM) was prepared by dissolving 10 mg in 3.18 mL DMSO; while 1.11 mM DPI stock was prepared by mixing 100 uL of 10 mM DPI with 800 uL DMSO. To create the control plates, we initially start with a 384-well compound working plate. With a repeater pipette, (a.) 16 uL/well of 1.11 mM DPI was added to column 3; (b.) 16 uL/well of DMSO was added into rows 2-16 of column 4; (c.) 50 uL/well of DPI added to rows 1 and 2 of column 4; (d.) 32 uL serial dilution (two-thirds-fold) from rows 2 to 16 of column 4 with manual pipette. From the 384-well compound working plate, 7 uL of respective control compound was transferred to respective columns of the 1536-well compound plate using a multichannel pipette.
3. S. pombe CHP2027 (AC9-GNAS-PDE4D2) expressing fbp1-GFP cells were grown at 30C in EMM medium containing histidine, lysine, and uracil. […]

Structure (SMILES) | activity, positive = inhibition (GFP gain) | outcome
N#CC(C#N)=Cc1ccc(O)c(O)c1 | 0.647% | 
CC(C)=CCOc1c2occc2cc2ccc(=O)oc12 | -0.438% | 
CC[C@@H](CO)NC(=O)[C@@H]1C=C2c3cccc4c3c(cn4C)C[C@H]2N(C)C1 | -0.438% | 
COC[C@H]1OC(=O)c2coc3c2[C@@]1(C)C1=C(C3=O)C2CCC(=O)[C@@]2(C)C[C@H]1OC(C)=O (stereo partly drawn) | -0.438% | 
CN1C[C@H](CNC(=O)OCc2ccccc2)C[C@@H]2c3cccc4c3c(cn4C)C[C@H]21 | -0.438% | 
NN=C(N)N |  | inactive
CC(CCc1ccccc1)NC(C)C(O)c1ccc(O)cc1 (stereo not drawn) | -0.438% | 
Cn1c(CCCC(=O)O)nc2cc(N(CCCl)CCCl)ccc21 | 0.652% [at 57.5 µM, yeast expressing mammalian AC9 and human GNAS] | 
CCC1(C2=NCCN2)Cc2ccccc2O1 (stereo not drawn) | 0.0765% | 
CCCN1CCC[C@@H]2Cc3[nH]ncc3C[C@H]21 |  | inactive
CC[C@@H](CO)NC(=O)[C@@H]1C=C2c3cccc4[nH]cc(c34)C[C@H]2N(C)C1 | -0.438% | 
CCCN1CCC[C@@H]2Cc3nc(N)ncc3C[C@H]21 | 0.559% | 
c1ccc2c(c1)OCC(C1=NCCN1)O2 (stereo not drawn) | -0.438% | 
CC(O)(CS(=O)(=O)c1ccc(F)cc1)C(=O)Nc1ccc(C#N)c(C(F)(F)F)c1 (stereo not drawn) | -0.438% | 
c1ccc(C2CC2)c(OCC2=NCCN2)c1 | -0.438% | 
Nc1ccncc1 | -0.438% | 
C[C@@H]1O[C@@H](O[C@H]2C[C@@H](O)[C@]3(CO)[C@H]4[C@H](O)C[C@]5(C)[C@@H](C6=CC(=O)OC6)CC[C@]5(O)[C@@H]4CC[C@]3(O)C2)[C@H](O)[C@H](O)[C@H]1O | -0.438% | 

Structure (SMILES) | activity, positive = inhibition (GFP gain) | outcome
O=c1[nH]c2ccccc2n1CCCN1CCC(n2c(=O)[nH]c3cc(Cl)ccc32)CC1 | -0.438% | 
CNCC(O)c1ccc(O)cc1 (stereo not drawn) | -0.0905% | 
Cc1ccc(S(=O)(=O)N[C@@H](CCCCN)C(=O)CCl)cc1 | -0.438% | 
Cc1cccc(C)c1NC(=O)CN1CCCC1=O | -0.438% | 
Cc1ncc(CNC(=O)N(CCCl)N=O)c(N)n1 | 0.211% | 
O=C1NCN(c2ccccc2)C12CCN(CC1COc3ccccc3O1)CC2 (stereo not drawn) | 0.0951% | 
NCC(CC(=O)O)c1ccc(Cl)cc1 (stereo not drawn) | 0.796% | 
NCC(O)c1ccc(O)cc1 (stereo not drawn) | 0.0951% | 
COc1ccc(C(CN(C)C)C2(O)CCCCC2)cc1 (stereo not drawn) | -0.438% | 
Cc1cccc(C)c1NC1=NCCCS1 | -0.438% | 
O=c1[nH]c2ccccc2n1C1CCN(CCCC(c2ccc(F)cc2)c2ccc(F)cc2)CC1 | 0.141% | 
COc1ccccc1N1CCNCC1 | 0.0209% | 
NCC1(CC(=O)O)CCCCC1 | -0.438% | 
CC(=O)[C@H]1CC[C@H]2[C@@H]3CC[C@H]4C[C@](C)(O)CC[C@]4(C)[C@H]3CC[C@]12C | -0.438% | 
Fc1ccc(C(OCCN2CCN(CCCc3ccccc3)CC2)c2ccc(F)cc2)cc1 | -0.438% | 
CC(=O)[C@H]1CC[C@H]2[C@@H]3CC[C@H]4C[C@H](O)CC[C@]4(C)[C@H]3C(=O)C[C@]12C | 0.842% | 
